# Assay results from ChEMBL document CHEMBL3988442, “University of Dundee, Small-Polar-MMV Screening Library” (2021).
# Entries with a potency or affinity are not part of this list.
# Target: Protein translocase subunit SecA (Escherichia coli (strain K12)) (UniProt P10408)
# Assay: Assay to Identify E. coli SecA ATPase Inhibitors
# Format: functional
# Design: scale not given: direction of the effect not stated beside the values
# Conditions: 30 µM
# Protein translocase subunit SecA (Escherichia coli (strain K12)), sequence (P10408 whole entry): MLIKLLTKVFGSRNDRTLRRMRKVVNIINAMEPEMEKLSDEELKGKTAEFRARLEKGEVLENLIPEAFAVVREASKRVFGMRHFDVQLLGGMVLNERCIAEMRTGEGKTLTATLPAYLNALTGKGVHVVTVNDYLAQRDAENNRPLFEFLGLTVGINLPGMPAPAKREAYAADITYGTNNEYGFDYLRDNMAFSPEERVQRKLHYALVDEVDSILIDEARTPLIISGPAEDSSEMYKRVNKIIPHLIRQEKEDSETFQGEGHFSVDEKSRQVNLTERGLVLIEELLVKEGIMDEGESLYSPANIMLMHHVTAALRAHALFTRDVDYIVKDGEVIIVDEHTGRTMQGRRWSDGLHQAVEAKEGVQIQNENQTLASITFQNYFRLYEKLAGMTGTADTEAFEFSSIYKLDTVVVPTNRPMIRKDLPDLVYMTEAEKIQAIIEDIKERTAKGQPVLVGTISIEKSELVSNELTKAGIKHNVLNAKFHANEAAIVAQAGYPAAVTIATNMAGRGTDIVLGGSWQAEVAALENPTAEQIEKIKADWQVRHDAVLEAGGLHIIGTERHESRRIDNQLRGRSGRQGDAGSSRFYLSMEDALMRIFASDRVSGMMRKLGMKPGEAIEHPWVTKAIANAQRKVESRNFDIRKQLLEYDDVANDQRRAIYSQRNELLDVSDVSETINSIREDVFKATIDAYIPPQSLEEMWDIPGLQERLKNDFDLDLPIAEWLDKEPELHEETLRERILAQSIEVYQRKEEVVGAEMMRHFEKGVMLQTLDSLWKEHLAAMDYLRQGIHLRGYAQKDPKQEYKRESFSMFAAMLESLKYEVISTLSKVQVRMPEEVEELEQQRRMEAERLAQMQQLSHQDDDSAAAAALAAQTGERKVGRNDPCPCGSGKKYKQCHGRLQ
row,SMILES,Percent Effect [%]
1,COc1cc(CNCCc2nc(C)cs2)cc2c1OCCO2,-2.37
2,Cc1ccc(CN(Cc2ccccn2)C2CC(C)(C)NC(C)(C)C2)s1,-1.39
3,CCc1ccccc1C(=O)N1CCN(S(C)(=O)=O)[C@@H](C)C1,2.08
4,COCCN(Cc1ccc(F)cc1Cl)C(=O)c1ccc(=O)[nH]n1,-4.94
5,CC(Oc1ccccc1C(F)(F)F)C(=O)NCC(N)=O (stereo not given),-4.95
6,Cc1cc(-c2cnc(N3CCNC(=O)C3)nc2-c2ccc(C)o2)on1,-8.2
7,Cc1csc(CNC(=O)NCCc2ccc3c(c2)OCCO3)n1,-5.64
8,O=C1COC2(CCN(CC3CC3)CC2)CN1c1ccccc1,-0.394
9,COc1ccc(CCN2CCC(N3CCN(C)C3=O)CC2)cc1,-6.17
10,CCOC(=O)c1c(NC(=O)CN2CCN(C(C)=O)CC2)sc2c1CCC2,-3.66
11,CC(C)(C(=O)NCC(N)=O)c1ccccc1F,-2.75
12,COc1c(CNCCNC(=O)Cc2ccc(F)cc2)c(C)nn1C,-1.17
13,Cc1ccc(C(=O)N2CCO[C@H]3[C@@H](OCc4ccccn4)CC[C@@H]32)o1,-2.21
14,CN1N=C(C(=O)NCc2ccc3c(c2)CCCN3C)CCC1=O,-4.45
15,Cc1ccc(CCC(=O)N(C)CCN2CCOCC2)c(C)c1,-0.772
16,c1cnnc(N2CCCC2CNCc2nc3ccccc3o2)c1 (stereo not given),-0.208
17,Cc1nc(C(=O)N2CCCC2c2c(C)nn(C)c2C)ccc1C#N (stereo not given),-5.64
18,Cc1noc([C@H]2C[C@@H]3CCN(CC4CC4)C[C@H]3O2)n1,-4.27
19,CCOCC(=O)N1C[C@@H](NC(C)=O)[C@H](c2ccc(OC)cc2)C1,-0.132
20,CCN1CC2(CCNCC2)COc2ccccc2S1(=O)=O,-1.39
